# The list is not random: actives were taken first. Their share in the collection is about 12%.
# Insulin prom inh – TRM-6 insulin promoter activity inhibition; TRM-6 cells (human fetal islet line), insulin promoter-eGFP reporter, imaging; reporter expression induced with tamoxifen; inhibition, % at 2 µM; 0.9% of 130,000 active;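 active means inhibition above the mean plus 3 SD, with well images judged a real hit on visual review, cut at about 60% in these data, passing the limit was not always enough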
# ROMK mod – human ROMK K+ channel modulation, primary screen; Tet-inducible ROMK, thallium flux fluorescence; actives lie on both sides; P48048; 2% of 130,000 active; B-score at 10 µM;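 active means signal ratio slope over the read window, or its plate-corrected B-score, at least 3 SD from the plate mean, either direction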;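 further: B-score of the F/F0 ratio slope over 7 to 12 s after thallium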
# Target sequence (P48048 whole entry, looked up): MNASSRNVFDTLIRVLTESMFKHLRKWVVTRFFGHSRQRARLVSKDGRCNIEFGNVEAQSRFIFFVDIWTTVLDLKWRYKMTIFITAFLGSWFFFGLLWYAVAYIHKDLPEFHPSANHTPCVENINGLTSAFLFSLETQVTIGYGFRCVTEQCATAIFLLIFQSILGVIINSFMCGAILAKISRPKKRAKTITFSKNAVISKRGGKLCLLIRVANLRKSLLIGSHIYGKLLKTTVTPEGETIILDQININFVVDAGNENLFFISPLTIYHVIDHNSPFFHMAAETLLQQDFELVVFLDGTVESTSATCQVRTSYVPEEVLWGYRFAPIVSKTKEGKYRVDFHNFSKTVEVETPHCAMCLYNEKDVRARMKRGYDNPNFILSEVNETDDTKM
# WT yeast gro inh – growth inhibition of WT yeast, mitochondrial fusion screen. inhibition, % at 10 µM. 2.1% of 190,000 active. mitochondrial fusion phenotypic screen, WT strain; in the data active means inhibition above about 58%; tested in S. cerevisiae
# Ins promoter up – MIN6 insulin promoter up-regulation. MIN6 insulin promoter-GFP reporter, high-content imaging; stronger effect = higher value. AID 1625. z-score at 5 µM. 0.3% of 190,000 active;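 active means z-score above 3 at 5 µM with at least 500 cells counted in the well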
# L major viab – inhibitors of Leishmania major promastigote growth | inhibition, % at 10 µM | AID 1063 | 9% of 200,000 active | Leishmania major promastigotes, resazurin fluorescence viability; in the data active means inhibition above about 50%;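 further: promastigotes grown with compound for 44 hours at 28 °C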
# Cl transport mod – KCC2 (human) Cl- transport modulation. Q9H2X9. KCC2 cells, thallium flux FluoZin-2 fluorescence. 2.2% of 190,000 active. B-score of Tl+ flux slope (higher = more flux/activation; lower = inhibition) at 10 µM;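 active means thallium flux slope and its plate-corrected score both differing from the plate sample mean at a set confidence after two filtering rounds, in either direction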;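 further: slope of fluorescence scaled to starting intensity during 10 to 20 s after thallium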
# A number is an active result; – = inactive; · = no result shown.
SMILES,Insulin prom inh,ROMK mod,WT yeast gro inh,Ins promoter up,L major viab,Cl transport mod
CCC(C)NC(=O)c1ccccc1NC(=O)c1ccc(CSc2ccccc2)cc1 (centres undefined),–,–,–,–,–,–
COc1ccc(Nc2nnc(-c3ccc(N4CCOCC4)c([N+](=O)[O-])c3)c3ccccc23)cc1,–,·,·,·,57,–
N=c1n(CCN2CCCC2)c2ccccc2n1CC(O)c1ccc(Cl)c(Cl)c1 (centres undefined),·,–,–,–,100.3,–
Cc1ccc2nc(-c3ccncc3)c(Nc3ccccc3)n2c1,–,–,–,–,97,–
COc1ccc(C(C(=O)NC2CCCCC2)N(Cc2cccs2)C(=O)Cc2c[nH]c3ccccc23)cc1 (centres undefined),·,–,–,–,–,–
Cc1nc2cc(-c3cccc(F)c3)nn2c(C)c1CCC(=O)NC(C)CCc1ccco1 (centres undefined),·,·,–,–,100,–
O=C(/C=C/NNC(=O)c1ccccc1)c1ccc(Br)cc1,–,·,–,·,–,8.8
O=C(CN1CCCN(Cc2ccc(F)cc2Cl)C1=O)NC1CCCCCCC1,–,·,–,–,–,–
CCCCNC(=O)C1CCC(CNc2nc(=S)[nH]c3ccccc23)CC1 (centres undefined),–,–,–,–,–,–
O=C(Cn1c(S(=O)(=O)Cc2ccccc2)nc2ccccc21)N1CCCCC1,·,·,–,–,–,·
c1ccc(Cc2nnc(N3CCOCC3)c3ccccc23)cc1,–,–,–,–,–,–
O=C(Nc1ccc([N+](=O)[O-])cc1)Nc1ccc(N2CCOCC2)c2nonc12,–,–,78.9,–,98.2,–
CCN(C(=O)CSc1nncn1-c1ccccc1)c1c(N)n(Cc2ccccc2)c(=O)[nH]c1=O,–,–,–,–,–,–
C[N+]12CCCCC1C(COC(=O)c1ccc3c(c1)OCO3)CCC2 (centres undefined),75,–,–,–,–,·
O=C(OC1Cn2c(=O)ccc(=O)n2C1)c1ccccc1,–,–,–,–,–,–
C=CC[C@H]1CC(Cc2ccccc2)=C[C@H](CC=C)N1,–,–,–,–,–,–
O=C(Nc1nc2ccccc2[nH]1)C1CCC1,·,–,–,–,–,–
CCc1nnc(NC(=O)c2cc(-c3ccncc3)nc3ccccc23)s1,·,·,·,–,·,–
CN(C)S(=O)(=O)c1ccc(N2CCCC2)c(C(=O)Nc2nc(-c3ccc(F)c(F)c3)cs2)c1,–,–,–,–,52,–
Cc1cc(C)cc(N(C(=O)c2nsc(Cl)c2Cl)C(C(=O)NC2CCCC2)c2ccc(O)cc2)c1 (centres undefined),–,–,–,–,71.0,–
CCc1ccc(-c2ccc(SCC(=O)NCC3CCCO3)nn2)cc1 (centres undefined),–,–,–,–,–,–
O=C(Nc1cc(SCCO)cc([N+](=O)[O-])c1)c1ccco1,–,–,–,–,61,–
CCn1c(=O)c(C(=O)NNS(=O)(=O)c2ccc(C)cc2)c(O)c2ccccc21,–,–,–,–,58.9,–
Cc1cccc(N=C2NC(=O)/C(=C3/C(=O)N(C)c4ccccc43)S2)c1C,·,–,–,–,68.0,–
O=C1CCC/C(=N/Nc2ccc(Cl)cc2)C1,–,–,–,–,98.6,–
SMILES,Insulin prom inh,ROMK mod,WT yeast gro inh,Ins promoter up,L major viab,Cl transport mod
O=C(COc1ccc(-c2ccccc2)cc1)N/N=C/c1cc(O)ccc1Br,–,–,96,–,70,–
COc1ccccc1N1CCN(S(=O)(=O)c2ccc(Br)s2)CC1,–,·,–,–,–,–
CCCn1c(=O)c(C(=O)NNS(=O)(=O)c2ccc(C)cc2)c(O)c2ccccc21,–,·,–,–,–,–
CCCC(C(=O)NC(C)(C)C)N(C(=O)c1snc(C(N)=O)c1N)c1ccc2c(c1)OCCO2 (centres undefined),–,–,–,·,52.3,–
CCC(C)NCCOCCOc1ccc(C)cc1Br (centres undefined),–,–,–,–,90,–
C#CCCCCCCC#CCN(C)C,–,–,–,–,–,–
S=C(Nc1ccc(Cl)cc1Cl)N1CCOCC1,–,–,–,–,–,–
Cn1c(=O)c2c(nc(NC3CCCCC3)n2CC(O)COc2ccccc2)n(C)c1=O (centres undefined),–,–,–,–,–,·
CN(CC(=O)Nc1ccccc1Sc1ccccc1)C1CCCCC1,·,–,76,–,–,–
CC1=NNC(=O)/C1=C\c1cn(-c2ccccc2)nc1-c1ccc(F)cc1,·,–,90,–,100,–
